According to PubChem BioAssay:
Active and inactive are the calls of the source.

Key:
[1] = system: Human papillomavirus type 1a protein E7 (residues 44-93); assay: small molecules binding HPV E7 44-93 – biochemical, small-molecule microarray, residues 44-93, 635 nm fluorescence, primary screen (AID 1108); settings: fluorescence 635 nm, higher = more signal;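 further: E7 fragment applied at 1 µg/mL in TBST for 1 h at 4 C; score combines spot fluorescence with its signal to noise ratio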
[2] = hepatitis C replication reporter changes, two-sided – Huh7 cells, luciferase reporter, HCV replication inhibitor project, primary screen (AID 1109); settings: Huh7 HCV replicon luciferase reporter, 48 h; higher = more signal;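 further: huh7 hepatoma cells harbouring a luciferase neomycin HCV replicon reporter; luciferase luminescence as measure of HCV replicon replication; test concentration not given here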
[3] = target: Left-right determination factor 2 (Homo sapiens) (UniProt O00292); assay: small molecules binding LEFTY2 protein – biochemical, small-molecule microarray, 635 nm fluorescence scan, primary screen (AID 1110); settings: higher = more signal
[4] = target: Calmodulin-1 (Homo sapiens) (UniProt P0DP23); assay: small molecules binding calmodulin-1 with EGTA – biochemical, small-molecule microarray, Cy5-labelled CALM1, profiling panel (AID 1111); settings: Cy5-CALM1 binding fluorescence, higher = more signal;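 further: labelled calmodulin applied in Tris saline Tween buffer holding calcium plus EGTA and DTT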
[5] = target: Calmodulin-1 (Homo sapiens) (UniProt P0DP23); assay: small molecules binding Ca-loaded calmodulin-1 – biochemical, small-molecule microarray, Cy5-labelled CALM1, plus calcium, artefact control for SMM control-protein annotation, profiling panel (AID 1112); settings: Cy5-CALM1 binding fluorescence, higher = more signal;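 further: score merges spot fluorescence with signal to noise from triplicate slides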
[6] = probe aWnt5a binding to arrayed compounds – biochemical, biotinylated probe, 635/667 nm fluorescence, primary screen (AID 1113); settings: small-molecule microarray, higher = more signal;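 further: score merges 667 nm fluorescence intensity with signal-to-noise per printed feature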
[7] = probe aShh binding to arrayed compounds – biochemical, biotinylated probe, 635/667 nm fluorescence, primary screen (AID 1114); settings: small-molecule microarray, higher = more signal;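 further: probe is biotin-labelled aShh protein from a stem cell growth factor screen; measures binding of labelled protein to compounds printed on the slide; score merges feature fluorescence at 667 nm with signal-to-noise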
[8] = probe aNog binding to arrayed compounds – biochemical, biotinylated probe, 635/667 nm fluorescence, primary screen (AID 1115); settings: small-molecule microarray, higher = more signal;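 further: probe is biotinylated aNog protein used at 0.15 µg/mL for 1 h at 4 C; z-score combines 667 nm fluorescence of each spot with its signal to noise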
[9] = target: Torsin-1A-interacting protein 1 (Homo sapiens) (UniProt Q5JTV8); assay: compound microarray binding of lysate hLAP1 – cell lysate, small-molecule microarray, COS7 lysate, 635/667 nm fluorescence, primary screen (AID 1116); settings: 635 nm fluorescence, higher = more signal
[10] = target: Alpha-bungarotoxin (Bungarus multicinctus) (UniProt P60615); assay: compounds binding labelled alpha-BTX control protein – biochemical, small-molecule microarray, Alexa647 label, 635/667 nm fluorescence, artefact control for SMM control protein annotation, profiling panel (AID 1117); settings: alpha-BTX-A647 binding fluorescence, higher = more signal
Albumin (Bos taurus) = Albumin (Bos taurus) (UniProt P02769); assay: compounds binding labelled BSA control protein – biochemical, small-molecule microarray, Alexa647 label, 635/667 nm fluorescence, artefact control for SMM control protein annotation, profiling panel (AID 1118); settings: BSA-A647 binding, fluorescence 635 nm, higher = more signal;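 further: score merges 667 nm emission intensity and signal-to-noise per printed compound spot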
[11] = probe aXIP binding to arrayed compounds – biochemical, NeuroSMM set, 635/667 nm fluorescence, primary screen (AID 1119); settings: small-molecule microarray, higher = more signal, called active from +8 up or from −8 down;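 further: probe is the protein aXip251-270 applied at 1 µg/mL to compound-printed slides; binding of probe to printed compounds measured as 667 nm fluorescence plus signal to noise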
[12] = probe aNOTCH3 binding on compound microarray – biochemical, small-molecule microarray, 635/667 nm fluorescence, primary screen (AID 1120); settings: higher = more signal;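 further: probe is a biotin-tagged antibody raised against NOTCH3 rather than NOTCH3 protein; score merges spot fluorescence near 667 nm with spot signal to noise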
[13] = probe aNOTCH2 binding on compound microarray – biochemical, small-molecule microarray, 635/667 nm fluorescence, primary screen (AID 1121); settings: higher = more signal;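 further: score merges feature fluorescence read at 667 nm with its signal to noise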
[14] = target: Carbonic anhydrase 2 (Homo sapiens) (UniProt P00918); assay: compounds binding carbonic anhydrase 2 – biochemical, small-molecule microarray, Alexa647-labelled CAII, profiling panel (AID 1122); settings: CAII-A647 binding fluorescence, higher = more signal
[15] = COS7 lysate on small-molecule microarray, probe aHis, 635 nm (AID 1123); settings: COS7 cell lysate, fluorescence, higher = more signal;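 further: z-score combines 667nm fluorescence intensity with signal-to-noise per printed compound spot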
[16] = probe aLAP1 signal on lysate-treated microarray – cell lysate, small-molecule microarray, COS7 lysate, primary screen (AID 1124); settings: probe aLAP1, fluorescence, higher = more signal;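 further: lysate comes from COS7 cells expressing LAP1 and is applied at 0.3 µg/mL; score merges spot fluorescence near 667 nm with signal-to-noise over triplicate slides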
Sam68 (KHDRBS1) = assay: compounds binding KHDRBS1 protein – biochemical, small-molecule microarray, 635 nm fluorescence, primary screen (AID 1125); settings: higher = more signal;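 further: score merges 667 nm channel intensity with signal to noise over triplicate slides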
[17] = system: Chordin-like protein 2 (CHRDL2); assay: compounds binding chordin-like 2 – biochemical, small-molecule microarray, 635 nm fluorescence, primary screen (AID 1126); settings: fluorescence 635 nm, higher = more signal;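 further: printed compound slides probed with Chrdl2 protein at 4 µg/mL for 1 h at 4 C; score merges 667 nm emission intensity with signal to noise over three replicate slides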
[18] = target: Concanavalin-A (Canavalia ensiformis) (UniProt P02866); assay: compounds binding concanavalin A lectin – biochemical, small-molecule microarray, Alexa647 label, 635 nm, artefact control for SMM control protein annotation, primary screen (AID 1127); settings: ConA-A647 binding fluorescence, higher = more signal;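 further: z combines 667 nm emission intensity with signal-to-noise across three replicate slides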
Chain of Concanavalin-A (Canavalia ensiformis) (P02866 whole entry, looked up): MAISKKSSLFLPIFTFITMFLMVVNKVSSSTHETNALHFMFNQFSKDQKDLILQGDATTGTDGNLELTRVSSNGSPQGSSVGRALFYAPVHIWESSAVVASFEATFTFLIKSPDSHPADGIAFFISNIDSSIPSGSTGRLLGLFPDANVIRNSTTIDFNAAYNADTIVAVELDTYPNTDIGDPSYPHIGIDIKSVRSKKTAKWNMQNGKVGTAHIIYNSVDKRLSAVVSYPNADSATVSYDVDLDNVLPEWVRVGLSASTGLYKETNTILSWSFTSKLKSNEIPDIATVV

Chain of Left-right determination factor 2 (Homo sapiens) (O00292 whole entry, looked up): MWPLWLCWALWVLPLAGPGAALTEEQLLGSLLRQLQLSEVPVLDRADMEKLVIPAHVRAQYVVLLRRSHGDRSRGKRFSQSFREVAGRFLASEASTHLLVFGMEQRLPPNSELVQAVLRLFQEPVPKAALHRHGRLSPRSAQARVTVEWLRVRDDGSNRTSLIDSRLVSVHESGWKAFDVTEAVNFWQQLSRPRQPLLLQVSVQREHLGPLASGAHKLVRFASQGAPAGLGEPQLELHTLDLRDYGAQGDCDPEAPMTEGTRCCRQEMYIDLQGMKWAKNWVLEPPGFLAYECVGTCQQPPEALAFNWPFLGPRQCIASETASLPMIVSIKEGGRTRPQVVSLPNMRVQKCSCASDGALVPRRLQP
Chain of Albumin (Bos taurus) (P02769 whole entry, looked up): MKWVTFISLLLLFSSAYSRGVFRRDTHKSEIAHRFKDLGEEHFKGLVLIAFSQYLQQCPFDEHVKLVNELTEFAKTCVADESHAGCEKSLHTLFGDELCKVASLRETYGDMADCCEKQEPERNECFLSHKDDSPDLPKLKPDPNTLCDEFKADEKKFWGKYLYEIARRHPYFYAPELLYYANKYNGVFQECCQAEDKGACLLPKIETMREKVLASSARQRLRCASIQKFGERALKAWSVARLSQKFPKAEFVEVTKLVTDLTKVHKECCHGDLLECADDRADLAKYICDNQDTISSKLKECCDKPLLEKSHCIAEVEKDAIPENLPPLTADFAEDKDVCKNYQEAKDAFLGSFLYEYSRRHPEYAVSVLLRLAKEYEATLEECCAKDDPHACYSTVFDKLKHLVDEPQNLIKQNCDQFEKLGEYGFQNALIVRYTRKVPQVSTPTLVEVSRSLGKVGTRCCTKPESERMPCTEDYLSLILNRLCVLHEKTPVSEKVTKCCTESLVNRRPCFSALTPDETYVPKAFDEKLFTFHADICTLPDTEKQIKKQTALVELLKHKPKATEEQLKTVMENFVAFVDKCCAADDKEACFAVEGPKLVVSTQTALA
Chain of Torsin-1A-interacting protein 1 (Homo sapiens) (Q5JTV8 whole entry, looked up): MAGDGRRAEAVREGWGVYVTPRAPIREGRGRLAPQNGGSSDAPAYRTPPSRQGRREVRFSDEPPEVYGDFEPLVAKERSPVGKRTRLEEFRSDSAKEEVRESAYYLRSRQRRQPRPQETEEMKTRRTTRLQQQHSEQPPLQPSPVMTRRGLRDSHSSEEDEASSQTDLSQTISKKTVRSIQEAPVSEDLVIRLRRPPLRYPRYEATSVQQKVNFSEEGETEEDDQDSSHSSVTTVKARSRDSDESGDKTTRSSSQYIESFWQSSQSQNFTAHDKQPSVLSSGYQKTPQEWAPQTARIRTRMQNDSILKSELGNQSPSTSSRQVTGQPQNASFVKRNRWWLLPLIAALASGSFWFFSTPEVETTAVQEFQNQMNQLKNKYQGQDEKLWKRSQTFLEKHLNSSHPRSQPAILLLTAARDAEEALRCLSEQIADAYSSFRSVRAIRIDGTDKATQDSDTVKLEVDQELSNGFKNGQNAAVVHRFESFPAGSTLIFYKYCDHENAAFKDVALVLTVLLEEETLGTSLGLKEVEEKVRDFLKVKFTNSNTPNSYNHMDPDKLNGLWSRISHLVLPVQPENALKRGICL
Chain of Alpha-bungarotoxin (Bungarus multicinctus) (P60615 whole entry, looked up): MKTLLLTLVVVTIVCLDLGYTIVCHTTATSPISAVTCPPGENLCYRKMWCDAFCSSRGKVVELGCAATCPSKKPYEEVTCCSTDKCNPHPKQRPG

SMILES | composite z-score [1] | z-score [2] | composite z-score [3] | composite z-score [4] | composite z-score [5] | composite z-score [6] | composite z-score [7] | composite z-score [8] | composite z-score [9] | composite z-score [10] | composite z-score (Albumin (Bos taurus)) | composite Z-score [11] | composite z-score [12] | composite z-score [13] | composite z-score [14] | composite z-score [15] | composite z-score [16] | composite z-score (Sam68 (KHDRBS1)) | composite z-score [17] | composite z-score [18]
COc1ccc([Si](C)(C)[C@@H]2[C@@H](CC(=O)N3CCC[C@H]3CO)O[C@]3(C(=O)N(Cc4cccc(N5C(=O)COc6ccccc65)c4)c4ccccc43)[C@H]2C)cc1 | 1.35 | -4.2 | 0.486 | 1.49 | 0.343 | 0.0215 | 0.131 | -0.368 | 1.41 | 0.678 | 0.577 | 0.254 (inactive) | -0.0821 | -0.167 | 0.462 | 0.664 | 0.271 | 1.3 | 0.291 | 1.12
CO[C@H]1O[C@H](CO)[C@@H](OC(=O)Nc2ccc3c(c2)OCO3)[C@H](OC(=O)Nc2ccc3c(c2)OCO3)[C@@H]1OC(=O)Nc1ccc2c(c1)OCO2 | 1.49 | 0.158 | 0.472 | 1.88 | -0.745 | 0.0618 | 0.313 | 0.909 | 1.25 | 1.7 | 0.792 | 0.871 (inactive) | 0.0789 | -0.0349 | 0.572 | 2.51 | 0.943 | 1.31 | 0.12 | 0.954
CCCCCCCCCC(O)C1C=CC2C(=O)N(c3ccccc3)C(=O)C2N1Nc1cc(OC)c(OC)c(OC)c1 (stereo not given) | 0.903 | -2.58 | -1.12 | 1.01 | 1.03 | -0.0685 | 0.239 | 0.641 | 0.559 | 0.774 | 0.168 | 0.182 (inactive) | -0.0751 | -0.14 | 0.528 | 2.25 | -0.354 | 0.683 | -0.919 | 0.932
C=CC[C@H](OC(=O)Nc1ccc(SC)cc1)c1ccc(O)c2ccccc12 | 1.4 | -4.92 | 0.679 | 1.28 | 0.411 | -0.0819 | 0.23 | -0.134 | 0.986 | 1.78 | 0.923 | -0.285 (inactive) | 0.152 | -0.107 | 0.634 | 1.72 | 0.368 | 1.29 | 0.975 | 1.16
CN(C)CCCCCCNC(=O)[C@@H]1C[C@@H]2C(=O)N3CCC[C@H]3C(=O)N2[C@@H]1c1cccc(OCCO)c1 | 0.35 | 0.857 | 0.944 | -0.215 | -1.74 | 0.0566 | 0.176 | 0.822 | 2.07 | 1.79 | -0.694 | 0.759 (inactive) | 0.278 | -0.13 | 0.591 | 2.73 | 0.87 | 1.31 | 1.42 | 1.13
C=CCC(OC(C)=O)[C@@H]1[C@@H](N(Cc2cccc3ccccc23)C(=O)Cc2ccc(F)cc2)c2cc(OCCCO)ccc2N1C(=O)c1ccc2ccccc2c1 (stereo not given in full) | 0.408 | -0.204 | 0.171 | -0.0876 | 0.441 | -0.124 | -0.0626 | -0.17 | -0.0393 | 0.0927 | -0.0241 | -0.748 (inactive) | -0.0111 | -0.104 | -0.0968 | 0.0036 | -0.353 | -0.0562 | 0.235 | -0.15
CCCCC(CC)C(O)C1C=CC2C(=O)N(c3ccccc3)C(=O)C2N1Nc1ccc(C#N)cc1 (stereo not given) | 1.44 | -0.67 | 0.111 | 1.35 | 0.467 | 0.267 | 0.348 | 1.97 | 0.336 | 1.45 | 1.02 | 0.369 (inactive) | 0.64 | 0.353 | 0.595 | 2.21 | 0.664 | 1.13 | 0.0027 | 1.2
CC1CC/C=C\[C@H]2OC34C=CCN(Cc5ccccc5)C(=O)[C@H]3N(C(CO)C(C)C)C(=O)[C@@H]4C2C(=O)O1 (stereo not given in full) | -0.376 | -0.386 | -0.369 | -0.862 | -0.528 | -0.176 | -0.0709 | -0.12 | 0.344 | -0.677 | -1.39 | -0.263 (inactive) | 0.0666 | -0.0418 | 0.821 | 0.152 | 0.219 | -0.271 | -0.398 | -0.355
C#CCN([C@@H](Cc1ccccc1)C(=O)OC)[C@@H](/C=C/C1CC1)[C@H](O)Cc1ccccc1 | -0.447 | -3.13 | 0.0156 | -0.979 | -1.54 | -0.217 | -0.0553 | -0.352 | 0.483 | 0.0673 | 0.801 | -0.275 (inactive) | -0.0984 | -0.208 | -0.321 | -0.0769 | 0.868 | -0.326 | 1.16 | -1.5
CN(C)C(=O)[C@@]1(Cc2ccccc2CN=[N+]=[N-])N=C(c2ccc(OCCCO)cc2)O[C@H]1c1ccccc1N=[N+]=[N-] | 1.45 | -2.99 | -0.553 | 1.73 | 1.11 | -0.191 | -0.138 | 1.84 | 2.26 | 1.93 | 0.973 | 0.91 (inactive) | 0.612 | -0.115 | 0.731 | 2.95 | 0.772 | 1.21 | -0.612 | 1.1
Cc1ccc(F)cc1S(=O)(=O)N[C@@H]1CCN(Cc2ccc(Br)cc2)C1 | -1.51 | -1.5 | 0.681 | -1.03 | -0.806 | -0.126 | -0.214 | -0.252 | 0.418 | 0.322 | 0.694 | -0.388 (inactive) | 0.122 | -0.0424 | 0.276 | -0.593 | -0.386 | -0.811 | 0.743 | -0.862
